According to PubChem BioAssay AID1942 (Johns Hopkins Ion Channel Center, 2009):
Hit rate of the full screen: of about 2,400 compounds, about 580 (24%) were called active. Not all results are given here. Values without a mark were called inactive.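 The calls were made as follows: active = activity change at or above the mean plus 3 SD of buffer wells without dofetilide, per plate; inactive = the rest.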

biological target: Potassium voltage-gated channel subfamily KQT member 2 (Rattus norvegicus) (UniProt O88943); test: rat KCNQ2 channel activation by compounds alone, confirmation, counter-screen for hERG block protector project, cell-based, CHO, FluxOR thallium flux (AID 1942); settings: CHO-KCNQ2 cells, FluxOR thallium flux fluorescence; at 10 µM; stronger effect = higher value;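 also: normalized value minus buffer-control mean plus three SD of buffer wells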
Sequence (O88943 whole entry, looked up): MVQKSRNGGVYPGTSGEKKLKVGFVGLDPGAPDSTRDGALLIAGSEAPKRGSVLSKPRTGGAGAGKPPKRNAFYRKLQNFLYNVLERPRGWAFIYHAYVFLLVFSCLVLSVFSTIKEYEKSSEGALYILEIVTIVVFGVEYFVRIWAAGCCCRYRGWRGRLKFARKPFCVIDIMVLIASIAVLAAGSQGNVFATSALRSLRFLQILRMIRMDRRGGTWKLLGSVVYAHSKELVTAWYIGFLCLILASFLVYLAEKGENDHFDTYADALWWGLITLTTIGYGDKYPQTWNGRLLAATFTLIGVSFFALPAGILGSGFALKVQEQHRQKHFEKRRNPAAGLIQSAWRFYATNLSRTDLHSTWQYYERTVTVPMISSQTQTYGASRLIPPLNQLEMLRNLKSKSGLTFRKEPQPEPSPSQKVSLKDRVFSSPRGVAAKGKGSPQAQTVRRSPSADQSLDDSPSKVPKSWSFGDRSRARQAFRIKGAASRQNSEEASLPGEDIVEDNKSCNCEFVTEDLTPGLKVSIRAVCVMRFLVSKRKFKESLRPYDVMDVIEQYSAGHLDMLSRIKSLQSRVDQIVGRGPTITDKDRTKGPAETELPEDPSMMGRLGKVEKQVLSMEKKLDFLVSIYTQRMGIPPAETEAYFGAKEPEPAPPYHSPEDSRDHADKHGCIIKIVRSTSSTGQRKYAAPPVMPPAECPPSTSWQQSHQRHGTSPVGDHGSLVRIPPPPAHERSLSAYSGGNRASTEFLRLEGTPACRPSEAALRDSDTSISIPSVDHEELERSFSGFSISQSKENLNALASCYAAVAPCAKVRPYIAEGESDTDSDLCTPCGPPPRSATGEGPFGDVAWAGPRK

| SMILES | activity change, less the hit threshold |
| --- | --- |
| COc1ccc(S(=O)(=O)N2CCN(C(=O)CNC(=O)c3ccc4c(c3)OCO4)CC2)cc1 | -12.9% |
| CCOC(=O)c1sc2ncnc(NCC(c3cccs3)N(C)C)c2c1C (configuration not stated) | 39.2% (active) |
| COc1cccc(N2CCN(CC(=O)NC(=O)NCc3ccco3)CC2)c1 | -11.4% |
| Cc1nn(-c2ccccc2)c(C)c1S(=O)(=O)O | -13.9% |
| CC(=O)Nc1ccc(S(=O)(=O)NC2(C(F)(F)F)C(=O)Nc3c2c(=O)[nH]c(=O)n3C)cc1 (configuration not stated) | -12.3% |
| COCCN1C(=O)c2oc3cc(C)c(C)cc3c(=O)c2C1c1ccc(O)cc1 (configuration not stated) | -0.6% |
| COC(=O)c1sccc1NC(=S)NCc1ccc(Cl)cc1 | 3.3% (active) |
| CC(C)OC(=O)c1c2nc3ccccc3nc2n2c1[nH]c(=O)c1ccccc12 | 83.4% (active) |
| COC(=O)c1ccc(C(=O)NC(=S)Nc2nc3c(s2)CCCC3)cc1 | 16% (active) |
| S=c1[nH]nc(Nc2ccc(Cl)cc2)s1 | -19.3% |
| CC(=O)c1c(C)c2c(n1CCN(C)C)CCCC2 | -11.1% |
| Cn1c(=S)[nH]c2scc(-c3cccs3)c2c1=O | 70.4% (active) |
| O=c1[nH]c(N2CCN(c3ccccc3)CC2)nc2c1CCCC2 | -11.1% |
| Cc1ccc(-n2ncc3c2CCCC3NC(=O)c2csnn2)cc1C (configuration not stated) | -24.7% |
| O=C(NNC(=S)NC(=O)c1sc2ccccc2c1Cl)c1ccc(Cl)cc1 | 11.1% (active) |
| Cc1ccc(NC(=S)NC(=O)c2sc3ccccc3c2Cl)c(C(=O)O)c1 | 13.9% (active) |
| Cc1cccc(/C=C/C(=O)c2cc(Br)ccc(=O)c2O)c1 | 3% (active) |
| O=C(O)c1ccccc1P(=O)(c1ccccc1)c1ccccc1 | -16.8% |
| CCC1(c2ccc(Cl)cc2)NC(=S)N(c2ccc(C)cc2)N1 (configuration not stated) | 83.8% (active) |
| COc1ccccc1CC(=O)Nc1ccc(OC)c(OC)c1 | -12.4% |
| O=C1NC(=S)S/C1=C\c1ccc2ccccc2c1 | 53.3% (active) |
| O=C(NNC(=S)Nc1ccccc1)c1cccc(S(=O)(=O)N2CCOCC2)c1 | -7.9% |
| CC(C)CN1C(=O)/C(=C/c2ccco2)NC1=S | -20.7% |
| CCC(C)c1ccccc1NC(=O)C(C)NCCN(C)C (configuration not stated) | -17.2% |
| O=C(OCc1ccccc1)/C(=C/c1cccc([N+](=O)[O-])c1)NC(=O)c1ccco1 | -19.1% |

| SMILES | activity change, less the hit threshold |
| --- | --- |
| CCCCOC(=O)c1ccc(NC(=S)NC(=O)c2c(Cl)cnn2C)cc1 | -10% |
| CCN(CC)S(=O)(=O)c1ccc2[nH]c(=O)cc(C(=O)Nc3cccc(C(C)=O)c3)c2c1 | -14.9% |
| CC(C)C(=O)N(c1ccc(F)cc1)C1C=CS(=O)(=O)C1 (configuration not stated) | -12.6% |
| Oc1c(Cl)cc(Cl)cc1/C=N/c1nccs1 | 32.3% (active) |
| Cc1cc(C)cc(NC(=O)CSc2nnc(CN3CCOCC3)n2C)c1 | 27.2% (active) |
| O=C(/C=C/Nc1ccc(F)c(F)c1)c1cccs1 | -17.4% |
| O=C(NNC(=O)C12CC3CC(CC(O)(C3)C1)C2)c1ccccc1O | -1.7% |
| O=C(O)c1ccc(S(=O)(=O)/N=C2\C=C(Nc3ccccc3F)C(=O)c3ccccc32)cc1 | 3.9% (active) |
| CC(Oc1ccc(Cl)cc1)/C(N)=N/O (configuration not stated) | -19.6% |
| O=C(CN1C(=O)c2cccc3cccc1c23)Nc1cccnc1 | -28.6% |
| CCN(C(=S)NC(=O)c1ccccc1Br)C1CCCCC1 | 62.1% (active) |
| Cc1ccc(-c2cccc(C3CC=CC4C3C(=O)N(Cc3ccccc3)C4c3ccc4ccccc4c3)c2)cc1 (configuration not stated) | -15.4% |
| CCc1ccccc1N(CC(=O)NC(C)c1ccccc1)S(C)(=O)=O (configuration not stated) | -20.5% |
| C/C(=N/NC(=O)c1cc2ccccc2cc1O)c1ccco1 | 72.8% (active) |
| CSc1ccc(/C=N/NC(=O)c2cccs2)cc1 | -22.9% |
| O=C(NC1CCCC1)C(c1ccncc1)N(C(=O)Cn1nnc(-c2ccccc2F)n1)c1cccc(F)c1 (configuration not stated) | -18% |
| COc1cc(/C=C2/SC(=S)N(CC(=O)O)C2=O)ccc1OCC(=O)Nc1ccc(C)c(C)c1 | -18.3% |
| O=c1oc2ccccc2c2c1nc(C(F)(F)F)n2-c1ccccc1 | -18.1% |
| O=C(CCc1ccccc1Cl)Nc1ccc(S(=O)(=O)N2CCOCC2)cc1 | -19.3% |
| CSc1nc2c(c(=O)[nH]1)C(c1ccc(F)cc1)CC(=O)N2 (configuration not stated) | -16.4% |
| Cc1c(C)n(CCN(C)C)c2ccc(C(=O)OCCN(C)C)cc12 | -12.7% |
| CCCCOc1ccc(CC(=O)NCC(=O)O)cc1 | -16.8% |
| CCC(C)c1ccccc1NC(=O)c1[nH]c(C)c(C(C)=O)c1C (configuration not stated) | -22.3% |
| Cc1ccc(S(=O)(=O)Nc2c(C)[nH]c(=O)[nH]c2=O)cc1C | -17.9% |
| S=c1nc(C2CCCCC2)n(-c2ccccc2)[nH]1 | 41.2% (active) |

| SMILES | activity change, less the hit threshold |
| --- | --- |
| Cc1ccc(C(=O)NNC(=S)NC(=O)c2ccc(Cl)cc2)cc1 | -28.7% |
| CCOC(=O)c1sc2nc(C)nc(SCC(=O)N(C)C3CCS(=O)(=O)C3)c2c1C (configuration not stated) | -0.6% |
| S=c1[nH]nc(-c2ccccn2)n1/N=C/c1ccc(-c2ccccc2Br)o1 | -12.9% |
| CCC(=O)Nc1cc(=O)[nH]c2ncnn12 | -13.1% |
| CCOC(=O)C1=C(Cn2cnc3ccccc32)NC(=O)NC1c1cc(C)ccc1C (configuration not stated) | -19.4% |
| O=C(CN1CCN(c2ccccc2O)CC1)NC(=O)NCc1ccco1 | -18.7% |
| Cc1nc2c(C(=O)NCCc3ccccc3)c[nH]n2c(=O)c1Cl | -7.3% |
| CCOC(=O)c1sc2ncnc(NCc3ccco3)c2c1C | 51.8% (active) |
| O=C(CCc1ccccc1)Nc1nccs1 | -23.4% |
| COC(=O)C1=NN(C(=O)c2cccc(Br)c2)C(O)(c2ccc(Cl)cc2)C1 (configuration not stated) | 134% (active) |
| O=C(CN1CCN(c2ccc(Cl)cc2)CC1)Nc1ccc(F)cc1 | -21.6% |
| CNc1nc(N)nc(OC(C(F)(F)F)C(F)(F)F)n1 | -11% |
| CC(=O)CSc1ncnc2sc3c(c12)CCC(C)C3 (configuration not stated) | 89.9% (active) |
| COc1cccc(C(=O)NNC(=O)C(=O)Nc2ccc(OC)cc2OC)c1 | 29.6% (active) |
| CCOC(=O)c1c(-c2ccccc2)csc1NC(=S)NC | 19% (active) |
| CCN1C(=O)/C(=C/c2ccc(C)s2)NC1=S | 36.1% (active) |
| CC1=C(C)CS(=O)N(c2ccc(S(N)(=O)=O)cc2)C1 (configuration not stated) | -5.8% |
| CC(C)OC(=O)CSc1nnc(C2CCCCC2)n1N | -21.8% |
| N#CCCn1cc(/C=N/NC(=O)c2ccncc2)c(-c2ccc(F)cc2)n1 | -4.3% |
| Cc1nc(SCC(=O)NCC2CCCO2)c2c3c(sc2n1)CCCC3 (configuration not stated) | 11.1% (active) |
| O=C(CSc1nc(N2CCCCC2)nc(N2CCCCC2)n1)c1ccccc1 | 31.5% (active) |
| Cc1oc(/N=C/c2ccc(F)cc2)c(C#N)c1C | -16.1% |
| C=CCN(CC=C)C(=S)NC(=O)/C=C/c1ccc(OC)cc1 | -0.6% |
| Cc1c(C(=O)NN2CCN(C)CC2)cccc1[N+](=O)[O-] | -11.1% |
| CCCCC(=O)Nc1cccc(C(=O)Nc2ccccc2C(=O)O)c1 | -4% |

| SMILES | activity change, less the hit threshold |
| --- | --- |
| Cn1ncc2c(NNC(=O)Cc3ccccc3)ncnc21 | -14.4% |
| COc1ccc(-c2csc(NC(=S)NC(=O)c3ccco3)n2)cc1 | -0.4% |
| COc1cc(/C=N/Nc2nc(N3CCCC3)nc(N3CCCC3)n2)ccc1OCc1ccccc1F | -23.8% |
| O=C1CC(N2CCN(c3ccccc3Cl)CC2)C(=O)N1c1ccc(F)cc1 (configuration not stated) | -9.2% |
| N#Cc1c2n(c3c(=O)n(Cc4ccc(Cl)cc4)cnc13)CCCC2 | -19.7% |
| COc1ccc(C(=O)CC(=O)C(=O)Nc2ccc(C)c(C)c2)cc1 | -11.4% |
| Nc1cc(=O)[nH]c(SCC(=O)N2CCCCC2)n1 | -21.9% |
| C/C(=N\NC(N)=S)c1cccnc1 | -17.7% |
| COc1cc(OC)cc(-c2nc3ccccc3c(=O)n2OC(=O)c2ccc(Br)cc2)c1 | -12.9% |
| COc1ccc(-c2c(C)c3ccc(OCC(C)=O)cc3oc2=O)cc1 | -17.3% |
| CCOC(=O)c1c(NS(C)(=O)=O)sc2c1CCC(C)C2 (configuration not stated) | 26.3% (active) |
| Cc1cc(C)c(S(=O)(=O)Nc2cccc(-n3cnnn3)c2)c(C)c1 | -20.5% |
| Cc1cc(C(=O)NNC2CC(=O)N(c3ccc4ccccc4c3)C2=O)c(C)o1 (configuration not stated) | -17.4% |
| CCC(C)(C(=O)NC1CCCC1)N(Cc1ccco1)C(=O)c1ccccn1 (configuration not stated) | -21.1% |
| CCOCCCNC(=O)C(NC(=O)Cc1cccs1)c1ccc(C)cc1 (configuration not stated) | -21.4% |
| CCOC(=O)C(C)Sc1nc2c(c(-c3cccs3)c1C#N)CCC2 (configuration not stated) | -15.1% |
| COc1cccc(C(=O)NNC(=O)C(=O)Nc2cccc(Cl)c2C)c1 | 54.1% (active) |
| CC(NC(=O)CCNC(=O)c1ccco1)c1ccc(F)cc1 (configuration not stated) | -12.9% |
| CCOc1ccccc1C(=O)NC1CC2CCCC(C1)N2Cc1nnnn1Cc1ccco1 (configuration not stated) | -26.4% |
| COc1ccc(S(=O)(=O)N2CCCC(C(=O)Nc3ccc(OC)c(OC)c3)C2)cc1 (configuration not stated) | -17.4% |
| O=C(c1cccs1)N1CCN(C23CC4CC(CC(C4)C2)C3)CC1 | -10.7% |
| O=C(NCC1CCCCC1)c1cccnc1Cl | -17.7% |
